The campaign covered roughly 220,000 compounds. About 910 (0.41%) were called active.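 The calls were made as follows: active = primary inhibition above the hit cutoff, then over 50% inhibition at one or more dose response concentrations (cut at about 23% in these data, passing the limit was not always enough); inconclusive = conflicting primary data, or primary hits not chosen for dose response; inactive = low primary inhibition, or under 50% at every dose.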 The list comes from a sample in which actives are over-represented; it also holds similar structures and randomly drawn compounds. Entries with a potency or affinity are not part of this list.
Target: Aminopeptidase N (Plasmodium falciparum (isolate 3D7)) (UniProt O96935)
Assay: P. falciparum M1AAP inhibitors, biochemical, fluorogenic H-Leu-NHMec substrate, 1536-well (AID 1445);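 also: plate controls were DMSO full reaction for no effect and no enzyme background for full effect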
Conditions: recombinant M1AAP, H-Leu-NHMec fluorogenic kinetic assay; at 30 µM, hits give high values unless noted

Sequence of Aminopeptidase N (Plasmodium falciparum (isolate 3D7)) (O96935 whole entry, looked up): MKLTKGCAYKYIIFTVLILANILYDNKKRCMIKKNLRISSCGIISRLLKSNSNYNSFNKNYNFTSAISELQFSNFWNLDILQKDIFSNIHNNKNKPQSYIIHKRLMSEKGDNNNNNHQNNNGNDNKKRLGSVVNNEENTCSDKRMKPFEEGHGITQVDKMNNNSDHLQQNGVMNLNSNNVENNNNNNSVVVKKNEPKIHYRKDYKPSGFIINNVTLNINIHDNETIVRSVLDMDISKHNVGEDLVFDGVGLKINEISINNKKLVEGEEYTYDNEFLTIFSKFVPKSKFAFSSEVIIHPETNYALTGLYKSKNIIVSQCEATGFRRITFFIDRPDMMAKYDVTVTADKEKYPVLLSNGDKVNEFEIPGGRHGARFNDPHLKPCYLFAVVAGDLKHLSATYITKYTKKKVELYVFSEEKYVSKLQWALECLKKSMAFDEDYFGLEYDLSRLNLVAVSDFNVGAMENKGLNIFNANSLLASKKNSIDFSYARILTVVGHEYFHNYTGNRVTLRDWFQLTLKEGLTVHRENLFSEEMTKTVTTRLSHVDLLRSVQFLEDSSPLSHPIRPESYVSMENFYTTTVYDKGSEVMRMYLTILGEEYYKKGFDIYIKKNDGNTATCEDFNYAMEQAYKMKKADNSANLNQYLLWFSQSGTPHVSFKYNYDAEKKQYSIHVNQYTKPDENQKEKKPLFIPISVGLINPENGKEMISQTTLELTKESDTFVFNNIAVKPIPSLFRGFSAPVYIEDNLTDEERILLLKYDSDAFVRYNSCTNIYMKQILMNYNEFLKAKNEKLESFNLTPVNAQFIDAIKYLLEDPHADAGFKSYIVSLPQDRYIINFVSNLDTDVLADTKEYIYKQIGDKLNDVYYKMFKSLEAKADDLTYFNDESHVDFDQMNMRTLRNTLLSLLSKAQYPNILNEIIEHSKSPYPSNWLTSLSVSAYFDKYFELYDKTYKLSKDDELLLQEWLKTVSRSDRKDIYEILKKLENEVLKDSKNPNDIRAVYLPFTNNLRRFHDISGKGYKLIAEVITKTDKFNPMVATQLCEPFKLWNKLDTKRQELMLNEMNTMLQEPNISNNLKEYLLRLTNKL

inhibition, inactive:
COc1ccc(NC(=O)c2cnc(C)cn2)c2ncccc12 1.63%
CCNC(=O)COc1ccc(/C=N/NC(=O)c2cccnc2)cc1OC 3.71%
COc1cc(NC(=O)Cc2cccs2)ccc1-n1cnnn1 4.02%
Cc1c(O)c(CN2CCCC2)cc2c1oc(=O)c1ccccc12 11.4%
COc1ccc(N(C)C(=S)Nc2ccc3nc(C)c(C)nc3c2)cc1 0.41%
COc1ccccc1N1CCN(S(=O)(=O)CC23CCC(CC2=O)C3(C)C)CC1 (centres undefined) -1.74%
O=C(c1ccco1)N1N=C(c2ccc(Br)cc2)CC1(O)C(F)(F)F (centres undefined) -1.14%
NS(=O)(=O)c1ccc(CCn2c(=S)[nH]c3ccc(F)cc3c2=O)cc1 -3.16%
Cc1ccccc1NC(=O)CN1C(=O)C2C3CC(C(Br)C3Br)C2C1=O (centres undefined) 5.98%
CN(C)CCCNC(=S)Nc1ccc(Br)cc1 -1.23%
O=c1[nH]ncc(N2CCCCCC2)c1Cl 5.89%
COc1ccccc1C(=O)NNC(=O)c1ccc(Cl)cc1 -4.03%
Cc1ccc(N(CC(=O)O)S(C)(=O)=O)cc1Cl -5.06%
Cc1ccc2nc(CSc3nnc(Cc4cccs4)n3C3CCCCC3)cc(=O)n2c1 14.2%
O=C(Nc1ccc2c(c1)OCO2)C1CCN(S(=O)(=O)c2cccs2)CC1 3.56%
O=C(Nn1c(Cc2cccs2)nc2ccccc2c1=O)c1ccc(F)c(F)c1 8.58%
COc1cc(/C=C2\SC(c3ccc(C)cc3)=NC2=O)cc(OC)c1O 19.7%
O=C(CN1CCC(NC(=O)c2ccc(F)cc2)CC1)NCc1ccccc1F 31.9%
O=C(NCc1ccccn1)C(=O)Nc1ccccc1 1.97%
COc1cccc(/C=N/NC(=O)CN2CC(c3ccccc3)CC2=O)c1O (centres undefined) 5.93%
CC(NC(=O)COc1ccc(N(C)S(=O)(=O)c2ccccc2)cc1)c1ccccc1 (centres undefined) 1.27%
Cc1ccc(S(=O)(=O)NN2C(=O)/C(=C/c3ccccn3)SC2=S)cc1 17.4%
COc1ccc2[nH]c(=O)c(NC(N)=S)nc2c1 16.1%
Cc1cc(C)c2[nH]c(=O)c(=O)[nH]c2c1 4.16%
